Assay outcomes: PubChem, NMMLSC
LAP4 TOR yeast – modulators of TOR pathway LAP4-GFP in S. cerevisiae. AID 2023. GFP response vs DMSO, % at 10 µM. actives 0.34% (n = 320,000). S. cerevisiae LAP4-GFP multiplex, flow cytometry GFP, 3 h; median GFP as percent of DMSO wells;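 active = GFP response vs DMSO above a set limit, about the screen mean plus 3 SD, cut at about 150% in these data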
MEP2-GFP yeast – modulators of TOR pathway MEP2-GFP in S. cerevisiae. S. cerevisiae MEP2-GFP strain, flow cytometry GFP, 3 h; 100% = DMSO control level. GFP response vs DMSO, % at 10 µM. actives 0.51% (n = 330,000). AID 2016;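 active = GFP response versus DMSO above a set limit, roughly screen mean plus 3 SD, cut at about 180% in these data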;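 note: median GFP fluorescence of the barcode-gated MEP2-GFP cells per well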
CIT2 TOR yeast – alters CIT2-GFP fluorescence in TOR pathway yeast screen | actives 0.065% (n = 320,000) | GFP response vs DMSO, % at 10 µM | S. cerevisiae CIT2-GFP strain, flow cytometry, 3 h; 100 means same as DMSO wells;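 active = GFP response relative to DMSO above a set limit, near the screen mean plus 3 SD, cut at about 150% in these data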;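 note: ratio of well median GFP fluorescence to mean of DMSO wells on the plate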
AGP1 TOR yeast – yeast TOR pathway AGP1-GFP modulation | S. cerevisiae AGP1-GFP multiplex flow cytometry, 3 h; GFP as percent of DMSO wells | GFP response vs DMSO, % at 10 µM | actives 0.02% (n = 320,000);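 active = GFP response relative to DMSO above a set limit, near screen average plus 3 SD, cut at about 150% in these data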;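 note: median GFP channel fluorescence of the gated AGP1 strain per well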
RPL19A TOR yeast – yeast TOR pathway RPL19A-GFP modulation | percent response vs DMSO, % at 10 µM | AID 2025 | actives 0.3% (n = 330,000) | S. cerevisiae RPL19A-GFP strain, flow cytometry, 3 h; hits give low values;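 active = percent response vs DMSO below 50%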;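 note: median channel GFP fluorescence of the barcoded RPL19A-GFP strain; ratio of sample median GFP to plate DMSO average so 100% = DMSO; lower means less RPL19A-GFP as with rapamycin TOR inhibition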
LAP4-GFP pick2 – yeast LAP4-GFP modulation, second cherry pick; shares compounds with LAP4 TOR yeast; S. cerevisiae LAP4-GFP strain, flow cytometry GFP, 3 h; GFP response vs DMSO, % at 10 µM; actives 20% (n = 590);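 active = GFP signal as percent of the solvent control above about 150%, meaning raised reporter expression, limit read from the data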;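 note: ratio of well median GFP fluorescence to plate DMSO mean so 100% = DMSO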
MEP2 cherry2 – reconfirmed MEP2-GFP TOR pathway modulator in yeast; shares compounds with LAP4 TOR yeast; S. cerevisiae MEP2-GFP strain, flow cytometry GFP, 3 h; GFP response vs DMSO, % at 10 µM; actives 10% (n = 590); AID 2622;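 active = GFP signal above 150% of the solvent control wells, that is a rise of more than half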;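 note: median channel GFP fluorescence of all gated yeast cells per well; ratio of median GFP to plate DMSO average so 100% = DMSO level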
RPL19A-GFP pick2 – second confirmation of modulators of TOR reporter RPL19A-GFP in yeast; shares compounds with LAP4 TOR yeast; S. cerevisiae RPL19A-GFP strain, flow cytometry GFP, 3 h; hits give low values; 100% means same as DMSO wells; GFP response vs DMSO, % at 10 µM; actives 3% (n = 590); AID 2623;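 active = under 65% GFP response relative to DMSO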;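 note: median GFP channel fluorescence per well over the all cells gate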
CIT2-GFP pick2 – reconfirmed modulator of CIT2-GFP TOR reporter in yeast; shares compounds with LAP4 TOR yeast; S. cerevisiae CIT2-GFP strain, flow cytometry GFP, 3 h; DMSO control wells read 100%; GFP response vs DMSO, % at 10 µM; actives 8% (n = 590); AID 2624;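 active = GFP response vs DMSO above about 150%, limit read from the data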;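 note: median green fluorescence per well over all gated yeast cells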
AGP1-GFP pick2 – reconfirmed modulator of AGP1-GFP TOR reporter in yeast; percent response vs DMSO, % at 10 µM; S. cerevisiae AGP1-GFP strain, flow cytometry GFP, 3 h; shares compounds with LAP4 TOR yeast; 590 tested, under 10 active;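 active = over 150 percent of DMSO response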;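 note: median GFP channel fluorescence over all cells without mother daughter split; sample median GFP divided by mean DMSO control so 100% equals DMSO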
s288c autofluor – counter-screen for compound autofluorescence in yeast s288c cells; shares compounds with LAP4 TOR yeast; S. cerevisiae s288c, 520 nm autofluorescence, flow cytometry, 3 h; hits give high values; zero means same as solvent-only cells; fluorescence change (kMESF span) at 33 µM; 610 tested, under 10 active;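 active = fluorescence span over the dose series, or activity score, above about 33, limit read from the data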
The depositor's hits bear a star; · = no result given; [ ] = remark or other dose. Compounds with a hit are over-represented: about 0.93% of the library has one in this group of screens.

SMILES | LAP4 TOR yeast | MEP2-GFP yeast | CIT2 TOR yeast | AGP1 TOR yeast | RPL19A TOR yeast | LAP4-GFP pick2 | MEP2 cherry2 | RPL19A-GFP pick2 | CIT2-GFP pick2 | AGP1-GFP pick2 | s288c autofluor
c1ccc(Nc2nc(-c3ccccn3)cs2)cc1 | 102 | 91 | 76 | 46 | 79 | · | · | · | · | · | ·
Cc1c(Br)c(=O)oc2c(Br)c(O)c(O)cc12 | 85 | 159 | 88 | 25 | 59 | 97 | 97 | 98 | 107 | 101 | -0.1
O=C1c2ccccc2C(=O)C2OC12 (centres undefined) | 163* | 132 | 88 | 98 | 79 | · | · | · | · | · | 2.1
O=C(Oc1oc(-c2ccco2)nc1C=Nc1ccccc1)c1ccoc1 | 217* | 87 | 87 | 72 | 91 | · | · | · | · | · | -9.6
O=C(COC(=O)c1ccccc1C(=O)OCC(=O)NCCc1c[nH]c2ccccc12)NCCc1c[nH]c2ccccc12 | 155* | 95 | 131 | 96 | 97 | 102 | 98 | 97 | 102 | 99 | ·
COc1ccccc1OC(C)C(=O)N1CCN(Cc2ccc3c(c2)OCO3)CC1 (centres undefined) | 85 | 96 | 95 | 89 | 92 | · | · | · | · | · | ·
COc1ccc(Cc2nnc(NC(=O)C3CCN(C(=O)c4ccco4)CC3)s2)cc1 | 101 | 92 | 100 | 91 | 92 | · | · | · | · | · | ·
Cc1ccc(NC(=O)COC(=O)COc2cccc3c2OC(C)(C)C3)cc1C | 167*[may fluoresce green] | 212*[may fluoresce green] | 157*[may fluoresce green] | 91 | 107 | 98 | 100 | 103 | 98 | 101 | ·
O=C(c1ccc([N+](=O)[O-])s1)N1CCN(c2ccccn2)CC1 | 104 | 105 | 102 | 110 | 105 | · | · | · | · | · | ·
CC(=O)Oc1ccc2c(=O)oc(-c3ccccc3C)nc2c1 | 88 | 104 | 96 | 81 | 101 | · | · | · | · | · | ·
COC(=O)CNC(=O)C(C)(C)Oc1ccc(Cl)cc1 | · | 96 | 97 | 91 | 91 | · | · | · | · | · | ·
CCn1c(=O)c([N+](=O)[O-])c(NCCN(C)C)c2ccccc21 | 100 | 111 | 91 | 108 | 102 | · | · | · | · | · | ·
CCC(=O)c1cn(CC(=O)Nc2ccc(OC)cc2)c2ccccc12 | 109 | 99 | 100 | 107 | 100 | · | · | · | · | · | ·
O=C(NCc1ccco1)C(c1ccccc1)N(CC1CCCO1)C(=O)Cn1nnc2ccccc21 (centres undefined) | 108 | 101 | 98 | 101 | 101 | · | · | · | · | · | ·
N=C1C2=C3Sc4ccccc4N3CCCC2=NN1c1cccc(S(=O)(=O)O)c1 | 101 | 97 | 100 | 100 | 102 | · | · | · | · | · | ·
O=C(NCc1ccc2c(c1)OCO2)c1nc(S(=O)(=O)Cc2ccccc2)ncc1Cl | 175* | 102 | 108 | 118 | 92 | · | · | · | · | · | -0.21
Cc1cc(-c2cc(C(=O)NC3CCCC3)on2)nc(NC2CCCC2)n1 | 135 | 86 | 86 | 82 | 92 | · | · | · | · | · | ·
O=C(O)CCC(=O)N1CC=C(c2ccccc2)CC1 | 93 | 98 | 104 | 105 | 103 | · | · | · | · | · | ·
CC(C)(C)c1ccc(S(=O)(=O)NCc2ccc(C(=O)NCC3CCCO3)cc2)cc1 (centres undefined) | 75 | 90 | · | 96 | 106 | · | · | · | · | · | ·
CC(=O)n1cc(C(C[N+](=O)[O-])SCCN)c2ccccc21 (centres undefined) | 226* | 87 | 76 | 78 | 93 | 183* | 164* | 98 | 127 | 104 | 1.5
